Source: PubChem
Marburg entry inh: blocks Marburg virus binding to or entry into cells; Potency, µM (top dose mostly 37.8 µM), inactives show at the top dose activity change, negative = inhibition, actives largely listed as inhibitors; Marburg virus pseudotyped entry inhibition, cell reporter; hit rate 1.8% among 300,000; calls by dose curve; tested in HEK293 cells; note: potency is the fitted concentration of half-maximal effect; % is set by controls: 0 for no effect and ±100 for the full control effect
LASV entry inh: inhibitors of Lassa virus binding or cell entry; Lassa virus pseudotype entry inhibition, cell reporter; AID 540256; Potency, µM (series often up to 37.9 µM), without a hit: at the highest dose activity change, negative = inhibition, most hits filed as inhibitors; hit rate 1.2% among 300,000; calls by dose curve; tested in HEK293 cells; note: potency is the fitted concentration of half-maximal effect; % is set by controls: 0 for no effect and ±100 for the full control effect; nearly all actives have a fitted effect of over 50% in size
Pf growth 48h: inhibits P. falciparum growth in the first generation, 48 h; hit rate 5.9% among 310,000; P. falciparum luciferase growth in erythrocytes, 48 h; Potency, µM (series often up to 28.7 µM), inactives show at the top dose activity change, negative = inhibition, hits mostly inhibitors; note: potency is the fitted concentration of half-maximal effect; % is set by controls: 0 for no effect and ±100 for the full control effect
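Erythrocytes infected with P. falciparum carrying an integrated firefly luciferase reporter (2% hematocrit, 0.1% parasitemia final) were exposed to compounds in RPMI 1640 with 0.5% Albumax at 37 C, 5% CO2. Growth inhibition was scored as reduced luminescence.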
Shiga inhibitor: inhibitors of Shiga toxin in Vero cells | hit rate 9.2% among 290,000 | inhibition, % at 38.7 µM | AID 2315 | Vero cells, Shiga toxin protein synthesis inhibition reporter; in the data active = inhibition mostly above about 28%, no sharp cut-off; inactive = mostly below about 43%; note: 0% is about no effect
Cycloheximide cs: counter-screen for Shiga toxin inhibitors: cycloheximide protein synthesis inhibition; cell reporter, cycloheximide protein synthesis inhibition counterscreen; max response, %; AID 2314; hit rate 12% among 300,000; in the data active = max response mostly above about 13%, no sharp cut-off; inactive = mostly below about 14%; note: read at 38.3 µM for the half of the compounds with a filed dose; 0% is about no effect
Pf growth 96h: P. falciparum growth inhibition at 96 hours | P. falciparum luciferase reporter growth, 96 h | Potency, µM (highest dose often 28.7 µM), for the others: top-dose activity change, negative = inhibition, actives largely listed as inhibitors | hit rate 6.9% among 320,000; note: potency is the fitted concentration of half-maximal effect; % is set by controls: 0 for no effect and ±100 for the full control effect
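Parasite growth measured via integrated firefly luciferase reporter in P. falciparum. Infected erythrocytes at 2% hematocrit, 0.05% parasitemia final were treated 96 hours at 37 C under 5% CO2, and luminescence was read.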
Active calls of the source: *; i = inactive; ? = inconclusive; . = no result shown; ! = a repeat was not active; [ ] = dose if it differs, or a comment. Hits are enriched below; roughly 19% of the tested compounds scored in any of these assays. Unless noted, calls come from the whole dose curve; as a rule, active = well fitted inhibition curve with a large enough effect; inconclusive = small, poorly fitted or top-dose-only effect, or another doubt; inactive = no such curve, though single readings can be large or run the other way.

SMILES	Marburg entry inh	LASV entry inh	Pf growth 48h	Shiga inhibitor	Cycloheximide cs	Pf growth 96h
O=C(Nc1ccc(CN2CCOCC2)cc1)c1ccc(-c2cc(Cl)ccc2Cl)o1	?	-30%	1.9µM*	20	-3	?
CCC(Oc1nc2ccccc2nc1-c1ccccc1NC(C)=O)C(=O)c1ccccc1 (stereo not drawn)	-8%	18µM*	?	-6	-1	?
CCCCN(C)C(=O)C1CCCN(S(=O)(=O)c2ccc3c(c2)CC(C)N3C(=O)C2CC2)C1 (stereo not drawn)	-26%[46.1 µM]	?	?	1	21	13µM*
O=C(CCS(=O)(=O)c1ccc(F)cc1)N1CCN(c2ccccc2)CC1	-2%	-11%	107%	.	.	150%
COc1ccc(C2=NN(C(=O)CSc3cn(C)c4ccccc34)C(c3ccc(OC)cc3)C2)cc1 (stereo not drawn)	3%	.	?	-1	-2	?
Cc1cc(C)c(C(=O)COC(=O)c2cc([N+](=O)[O-])ccc2N2CCOCC2)cc1C	-1%	17%	10µM*	.	.	?
CCOC(=O)C1CCN(S(=O)(=O)c2ccc3c(ccn3C)c2)CC1	.	.	?	-1	11	?
CN1C(=O)N(CC(=O)Nc2ccc(C(F)(F)F)cc2)C(=O)C12CCCCC2	-3%	-15%	?	.	.	-8%
COc1ccc(NC(=O)NNC(=O)c2ccccc2-n2cccc2)cc1OC	3%[46.1 µM]	1%[46.1 µM]	1%	-13	4	?
O=C(Nc1nc2ccccc2s1)c1c(F)cccc1Cl	11%	?	0%	91*	38*	-22%
COc1ccccc1NC(=O)c1ccc(NS(C)(=O)=O)cc1	0%	21%	1%	-11	2	19%
Cc1cccc(NC(=O)CN(C2=NC3CS(=O)(=O)CC3S2)c2ccccc2F)c1 (stereo not drawn)	.	.	0%	-11	-2	10%
CC1CCC(C(C)C)C(=O)/C1=C/c1ccc(N)cc1 (stereo not drawn)	.	.	52%	92*	35*	84%
O=C(CSc1nc(-c2cccs2)cc(C(F)(F)F)n1)Nc1cc(OCC(F)(F)F)cc([N+](=O)[O-])c1	7.1µM*	?	?	-3	-3	30%
Cc1nn(-c2ccccc2)c(Cl)c1/C=N\NC(=O)c1cncc(Br)c1	0%	0%	7%	-9	-7	209%
Cc1cc(O)ccc1Nc1nc(-c2sc(N)nc2C)cs1	11%	1%	-12%	7	-2	9%
Cc1cc(C)cc(N2C(=O)CN(Cc3ccccc3)C2=S)c1	.	.	15µM*	-2	-1	4.7µM*
Nc1ccc2oc(-c3cc(Br)ccc3Cl)nc2c1	?	?	58%	4	-4	.
Cc1sc(NC(=O)c2ccco2)c(CN2CCN(c3ccccc3)CC2)c1C	?	?	.	12	2	?
C(=C\c1nc2ccccc2[nH]1)/c1ccccc1	?	?	-35%	68*	21*	?
CC(C)CC1Nc2ncnc(N3CCN(c4ccccc4)CC3)c2N(Cc2ccc(Br)cc2)C1=O (stereo not drawn)	.	.	2.9µM*	.	.	5.9µM*
Oc1cccc(Nc2nc(N3CCOCC3)nc(N3CCOCC3)n2)c1	?	?	12µM*	-10	-4	?
COCC1CCCN(C(=O)c2ccc3nc(Cc4cccc(Cl)c4)oc3c2)C1 (stereo not drawn)	20%	?	1%	89*	42*	34%
COc1ccccc1NC(=O)c1ccc(NC(=O)CN2CCN(C(=O)c3ccco3)CC2)cc1	.	.	-24%	15	-2	?
O=C(CN1C(=O)CCSc2ccccc21)Nc1ccc2c(c1)OCO2	?	9%	?	-30	-2	.
SMILES	Marburg entry inh	LASV entry inh	Pf growth 48h	Shiga inhibitor	Cycloheximide cs	Pf growth 96h
Nc1ccc2c(c1)CCC2=O	2%	3%	.	.	.	.
COC(=O)Nc1ccc(S(=O)(=O)NNC(=O)c2c(O)c3ccccc3[nH]c2=O)cc1	.	.	.	-3	-3	-9%
COc1ccc(-c2csc3ncnc(N4CCN(S(=O)(=O)c5ccc(C)cc5)CC4)c23)cc1	?	-18%	12µM*	.	.	?
O=C(NCc1ccc2c(c1)OCO2)Nc1ccc2ccccc2c1	4%	2%	7%	9	11	19%
COc1ccc(C(=O)NC(=S)NNC(=O)c2ccccc2O)cc1	13µM*	-4%	0%	24	13	18%
S=C(N/N=C/c1ccc(Cl)c(Cl)c1)Nc1ccccc1Cl	?	?	-2%	30	23*	72%[5.75 µM]
O=C(O)C1CC=CCC1C(=O)N1CCN(c2nc(-c3ccccc3Cl)c3cc(Br)ccc3n2)CC1 (stereo not drawn)	-20%	-8%	12µM*	-27	-3	?
O=C(Nc1ccccc1)c1cc([N+](=O)[O-])ccc1NC1CCCCC1	7%	?	8.3µM*	1	0	?
COc1ccc(OCc2cc(C(=O)NC3CCOC(C)(C)C3)no2)c2ccccc12 (stereo not drawn)	.	.	9.3µM*	103*	96*	1.2µM*
CC[C@H](C)C(C(=O)N1CCN(C(=O)OC(C)(C)C)CC1)n1cc(C(CC(C)C)NC(=O)OC(C)(C)C)nn1 (stereo partly drawn)	.	.	?	20	1	2.3µM*
CC(=O)N1N=C(c2ccc(Br)cc2)CC1c1cn(C)c2ccccc12 (stereo not drawn)	?	?	4%	2	1	?
O=C(c1ccc(F)cc1F)N1CCCN(c2nc(-c3ccccc3)ns2)CC1	.	.	23%	19	1	-19%
CCN(CC)S(=O)(=O)c1cc(C)c(C)cc1OCC(=O)NC1CCCC1	?	-26%	?	-8	0	9%
CCn1c(NCc2ccccc2Cl)nc2ccccc21	16%	?	?	24*	29	4%
O=c1[nH]c2ccccc2n1CCCSc1cnc2ccccc2n1	4%	?	0%	-11	-2	-2%
Cc1ccc(S(=O)(=O)NNC(=O)C(=O)NNc2ccccn2)cc1	-6%	-21%	51%	14	-2	41%
CCOC(=O)C1(c2ccccc2)CCN(CCC(=O)Nc2ccc(C(=O)OC)cc2)CC1	.	.	5.2µM*	.	.	9.3µM*
CC(C)CN1CCC(=O)N(CCSc2ccc(Br)cc2)CC1	.	.	93%	53*!	25	?
CCOC(=O)c1ccc(/C=N/O)[n+](Cc2ccccc2)c1	.	.	3%	11	2	38%
Cc1ccc(NC(=O)c2cc(-c3ccccc3)nn2-c2ccccc2)cc1	?	?	-13%	-15	-2	10µM*
CCOC(=O)c1sc(NC(=O)CCN2C(=O)c3ccccc3C2=O)c(C(=O)OCC)c1C	22%	?	16%	22	13*	13µM*
CCOc1[nH]n(-c2ccccc2)c(=O)c1C=Nc1ccccc1	.	.	-1%	22	5	3.7µM*
Cc1ccc(/C=N/NC(=O)c2ccc(C(=O)N/N=C/c3ccc(C)s3)o2)s1	-3%[46.1 µM]	-3%	?	-3	1	?
Cc1c(N=Cc2c(O)n(CCc3ccc(F)cc3)c(=O)[nH]c2=O)c(=O)n(-c2ccccc2)n1C	?	?	-8%	-9	-2	10µM*
c1ccc(CSc2ncnc3c2oc2ccccc23)cc1	10%[46.1 µM]	7%	.	.	.	.
COc1cc(OC)cc(C(=O)N[C@H](C(=O)Nc2nc(-c3cc(OC)ccc3OC)cs2)C(C)C)c1	-38%[46.1 µM]	-12%	-16%	-8	5	?
CCC(C)NC(=O)C1CCCN(S(=O)(=O)c2ccc3c(c2)CC(C)N3C(=O)C2CC2)C1 (stereo not drawn)	.	.	?	-1	-1	?
